{"source": "the supplement of paper PMC10037445", "key": {"RAW-Dual [1]": {"system": "RAW-Dual", "experiment": "IRF Lucia reporter activity, fold change vs agonist alone; cytotoxicity flag (confluency mask): not cytotoxic; higher = enhanced IRF activity", "in_short": "(§1)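 Library stock was pin-tooled at 50 nL into 384-well plates of RAW-Dual macrophages (50,000 cells/well, DMEM), followed 1 h later by a PRR agonist, and the cells were kept at 37 °C, 5% CO2. Supernatant collected after 20 hours was read for IRF by QuantiLuc luminescence and for NF-κB by QuantiBlue absorbance at 620 nm. Reporter activity is fold change over agonist-alone wells, and a well counted as cytotoxic when its IncuCyte confluency was below 70% of agonist controls in both mask sets.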"}, "RAW-Dual [2]": {"system": "RAW-Dual", "experiment": "IRF Lucia reporter activity, fold change vs agonist alone; higher = enhanced IRF activity", "conditions": "library stock concentration (final ~1000-fold dilution): 10 mM; cytotoxicity flag (confluency mask): not cytotoxic; agonist: MPLA (TLR4) […]", "in_short": "as §1"}, "RAW-Dual [3]": {"system": "RAW-Dual", "experiment": "IRF Lucia reporter activity, fold change vs agonist alone; cytotoxicity flag (confluency mask): cytotoxic (confluency <70% of control); higher = enhanced IRF activity", "in_short": "as §1"}, "[4]": {"conditions": "agonist: 3'3'-cGAMP (STING) 10 ug/mL"}}, "note": "Whole data set: some 2,900 compounds, median “IRF Lucia reporter activity, fold change vs agonist alone” near 0.9, cut for the highest 2% near 2.8. For the sample, the highest values were picked, then their nearest neighbours and some compounds at random."}
{"smiles": "Cn1cc(-c2cc3c(-c4ccc(CNC(=O)c5noc(C(C)(C)C)n5)c(F)c4)ncnc3[nH]2)cn1", "note": "(library stock concentration (final ~1000-fold dilution): 10 mM)", "values": [{"measurement": "IRF Lucia reporter activity", "setting": "RAW-Dual [1]; [4]", "value": 0.039}, {"measurement": "IRF Lucia reporter activity", "setting": "RAW-Dual [1]; agonist: LPS (TLR4) 0.1 ug/mL", "value": 0.396}]}
{"smiles": "Cc1nnc(SCC2=C(C(=O)O)N3C(=O)C(NC(=O)Cn4cnnn4)C3SC2)s1", "note": "(stereo not drawn)", "values": [{"measurement": "IRF Lucia reporter activity", "setting": "RAW-Dual [2]", "value": 1.07}]}
{"smiles": "Cc1nnc(SCC2=C(C(=O)O)N3C(=O)C(NC(=O)Cn4cnnn4)C3SC2)s1", "note": "(stereo not drawn) (library stock concentration (final ~1000-fold dilution): 10 mM)", "values": [{"measurement": "IRF Lucia reporter activity", "setting": "RAW-Dual [1]; [4]", "value": 1.08}, {"measurement": "IRF Lucia reporter activity", "setting": "RAW-Dual [1]; agonist: LPS (TLR4) 0.1 ug/mL", "value": 1.26}]}
{"smiles": "Cc1ccsc1C(=CCCN1CCCC(C(=O)O)C1)c1sccc1C", "note": "(stereo not drawn) (library stock concentration (final ~1000-fold dilution): 10 mM)", "values": [{"measurement": "IRF Lucia reporter activity", "setting": "RAW-Dual [1]; [4]", "value": 0.964}, {"measurement": "IRF Lucia reporter activity", "setting": "RAW-Dual [1]; agonist: LPS (TLR4) 0.1 ug/mL", "value": 1.29}]}
{"smiles": "Cc1ccsc1C(=CCCN1CCCC(C(=O)O)C1)c1sccc1C", "note": "(stereo not drawn)", "values": [{"measurement": "IRF Lucia reporter activity", "setting": "RAW-Dual [2]", "value": 1}]}
{"smiles": "COC1CC2CCC(C)C(O)(O2)C(=O)C(=O)N2CCCCC2C(=O)OC(C(C)CC2CCC(n3cnnn3)C(OC)C2)CC(=O)C(C)C=C(C)C(O)C(OC)C(=O)C(C)CC(C)C=CC=CC=C1C", "note": "(stereo not drawn)", "values": [{"measurement": "IRF Lucia reporter activity", "setting": "RAW-Dual [2]", "value": 0.832}]}
{"smiles": "COC1CC2CCC(C)C(O)(O2)C(=O)C(=O)N2CCCCC2C(=O)OC(C(C)CC2CCC(O)C(OC)C2)CC(=O)C(C)C=C(C)C(O)C(OC)C(=O)C(C)CC(C)C=CC=CC=C1C", "note": "(stereo not drawn)", "values": [{"measurement": "IRF Lucia reporter activity", "setting": "RAW-Dual [2]", "value": 1.46}]}
{"smiles": "COC1CC2CCC(C)C(O)(O2)C(=O)C(=O)N2CCCCC2C(=O)OC(C(C)CC2CCC(n3cnnn3)C(OC)C2)CC(=O)C(C)C=C(C)C(O)C(OC)C(=O)C(C)CC(C)C=CC=CC=C1C", "note": "(stereo not drawn) (library stock concentration (final ~1000-fold dilution): 10 mM)", "values": [{"measurement": "IRF Lucia reporter activity", "setting": "RAW-Dual [1]; [4]", "value": 0.943}, {"measurement": "IRF Lucia reporter activity", "setting": "RAW-Dual [1]; agonist: LPS (TLR4) 0.1 ug/mL", "value": 0.694}]}
{"smiles": "CCC1/C=C(\\C)CC(C)CC(OC)C2OC(O)(C(=O)C(=O)N3CCCCC3C(=O)OC(/C(C)=C/C3CCC(Cl)C(OC)C3)C(C)C(O)CC1=O)C(C)CC2OC", "note": "(stereo not drawn)", "values": [{"measurement": "IRF Lucia reporter activity", "setting": "RAW-Dual [2]", "value": 1.02}]}
{"smiles": "COC1CC2CCC(C)C(O)(O2)C(=O)C(=O)N2CCCCC2C(=O)OC(C(C)CC2CCC(OC(=O)C(C)(CO)CO)C(OC)C2)CC(=O)C(C)C=C(C)C(O)C(OC)C(=O)C(C)CC(C)C=CC=CC=C1C", "note": "(stereo not drawn) (library stock concentration (final ~1000-fold dilution): 10 mM)", "values": [{"measurement": "IRF Lucia reporter activity", "setting": "RAW-Dual [1]; [4]", "value": 0.69}, {"measurement": "IRF Lucia reporter activity", "setting": "RAW-Dual [1]; agonist: LPS (TLR4) 0.1 ug/mL", "value": 2.98}]}
{"smiles": "CCC1/C=C(\\C)CC(C)CC(OC)C2OC(O)(C(=O)C(=O)N3CCCCC3C(=O)OC(/C(C)=C/C3CCC(Cl)C(OC)C3)C(C)C(O)CC1=O)C(C)CC2OC", "note": "(stereo not drawn) (library stock concentration (final ~1000-fold dilution): 10 mM)", "values": [{"measurement": "IRF Lucia reporter activity", "setting": "RAW-Dual [1]; [4]", "value": 0.715}, {"measurement": "IRF Lucia reporter activity", "setting": "RAW-Dual [1]; agonist: LPS (TLR4) 0.1 ug/mL", "value": 1.66}]}
{"smiles": "COC1CC2CCC(C)C(O)(O2)C(=O)C(=O)N2CCCCC2C(=O)OC(C(C)CC2CCC(OCCO)C(OC)C2)CC(=O)C(C)C=C(C)C(O)C(OC)C(=O)C(C)CC(C)C=CC=CC=C1C", "note": "(stereo not drawn)", "values": [{"measurement": "IRF Lucia reporter activity", "setting": "RAW-Dual [2]", "value": 3.06}]}
{"smiles": "COC1CC2CCC(C)C(O)(O2)C(=O)C(=O)N2CCCCC2C(=O)OC(C(C)CC2CCC(O)C(OC)C2)CC(=O)C(C)C=C(C)C(O)C(OC)C(=O)C(C)CC(C)C=CC=CC=C1C", "note": "(stereo not drawn) (library stock concentration (final ~1000-fold dilution): 10 mM)", "values": [{"measurement": "IRF Lucia reporter activity", "setting": "RAW-Dual [1]; [4]", "value": 1.05}, {"measurement": "IRF Lucia reporter activity", "setting": "RAW-Dual [1]; agonist: LPS (TLR4) 0.1 ug/mL", "value": 2.09}]}
{"smiles": "COC1CC2CCC(C)C(O)(O2)C(=O)C(=O)N2CCCCC2C(=O)OC(C(C)CC2CCC(OP(C)(C)=O)C(OC)C2)CC(=O)C(C)C=C(C)C(O)C(OC)C(=O)C(C)CC(C)C=CC=CC=C1C", "note": "(stereo not drawn)", "values": [{"measurement": "IRF Lucia reporter activity", "setting": "RAW-Dual [2]", "value": 1.24}]}
{"smiles": "COC1CC2CCC(C)C(O)(O2)C(=O)C(=O)N2CCCCC2C(=O)OC(C(C)CC2CCC(OCCO)C(OC)C2)CC(=O)C(C)C=C(C)C(O)C(OC)C(=O)C(C)CC(C)C=CC=CC=C1C", "note": "(stereo not drawn) (library stock concentration (final ~1000-fold dilution): 10 mM)", "values": [{"measurement": "IRF Lucia reporter activity", "setting": "RAW-Dual [1]; [4]", "value": 1.28}, {"measurement": "IRF Lucia reporter activity", "setting": "RAW-Dual [1]; agonist: LPS (TLR4) 0.1 ug/mL", "value": 2.63}]}
{"smiles": "COC1CC2CCC(C)C(O)(O2)C(=O)C(=O)N2CCCCC2C(=O)OC(C(C)CC2CCC(O)C(OC)C2)CC(=O)C(C)C=C(C)C(O)C(OC)C(=O)C(C)CC(C)C=CC=CC=C1C", "note": "(stereo not drawn) (library stock concentration (final ~1000-fold dilution): .1 mM)", "values": [{"measurement": "IRF Lucia reporter activity", "setting": "RAW-Dual [1]; [4]", "value": 0.922}, {"measurement": "IRF Lucia reporter activity", "setting": "RAW-Dual [1]; agonist: LPS (TLR4) 0.1 ug/mL", "value": 0.698}]}
{"smiles": "COC1CC2CCC(C)C(O)(O2)C(=O)C(=O)N2CCCCC2C(=O)OC(C(C)CC2CCC(OC(=O)C(C)(CO)CO)C(OC)C2)CC(=O)C(C)C=C(C)C(O)C(OC)C(=O)C(C)CC(C)C=CC=CC=C1C", "note": "(stereo not drawn)", "values": [{"measurement": "IRF Lucia reporter activity", "setting": "RAW-Dual [2]", "value": 4.11}]}
{"smiles": "COC1CC2CCC(C)C(O)(O2)C(=O)C(=O)N2CCCCC2C(=O)OC(C(C)CC2CCC(OP(C)(C)=O)C(OC)C2)CC(=O)C(C)C=C(C)C(O)C(OC)C(=O)C(C)CC(C)C=CC=CC=C1C", "note": "(stereo not drawn) (library stock concentration (final ~1000-fold dilution): 10 mM)", "values": [{"measurement": "IRF Lucia reporter activity", "setting": "RAW-Dual [1]; [4]", "value": 1.03}, {"measurement": "IRF Lucia reporter activity", "setting": "RAW-Dual [1]; agonist: LPS (TLR4) 0.1 ug/mL", "value": 1.6}]}
{"smiles": "CCCc1nc(C)c2c(=O)[nH]c(-c3cc(S(=O)(=O)N4CCN(CC)CC4)ccc3OCC)nn12.Cl.O.O.O", "note": "(library stock concentration (final ~1000-fold dilution): 10 mM)", "values": [{"measurement": "IRF Lucia reporter activity", "setting": "RAW-Dual [1]; [4]", "value": 0.839}, {"measurement": "IRF Lucia reporter activity", "setting": "RAW-Dual [1]; agonist: LPS (TLR4) 0.1 ug/mL", "value": 0.967}]}
{"smiles": "CCCc1nc(C)c2c(=O)[nH]c(-c3cc(S(=O)(=O)N4CCN(CC)CC4)ccc3OCC)nn12.Cl.O.O.O", "values": [{"measurement": "IRF Lucia reporter activity", "setting": "RAW-Dual [2]", "value": 0.917}]}
{"smiles": "O=C(NCCN1CCOCC1)Nc1nc2ccc(Sc3nnc4ccc(-c5ccc(F)cc5)nn34)cc2s1", "values": [{"measurement": "IRF Lucia reporter activity", "setting": "RAW-Dual [2]", "value": 0.994}]}
{"smiles": "O=C(NCCN1CCOCC1)Nc1nc2ccc(Sc3nnc4ccc(-c5ccc(F)cc5)nn34)cc2s1", "note": "(library stock concentration (final ~1000-fold dilution): 10 mM)", "values": [{"measurement": "IRF Lucia reporter activity", "setting": "RAW-Dual [1]; [4]", "value": 1.09}, {"measurement": "IRF Lucia reporter activity", "setting": "RAW-Dual [1]; agonist: LPS (TLR4) 0.1 ug/mL", "value": 1.23}]}
{"smiles": "CC1=C(CSC(=S)N2CCCCC2)C(=O)c2ccccc2C1=O", "note": "(library stock concentration (final ~1000-fold dilution): 10 mM)", "values": [{"measurement": "IRF Lucia reporter activity", "setting": "RAW-Dual [3]; [4]", "value": 0.553}, {"measurement": "IRF Lucia reporter activity", "setting": "RAW-Dual [3]; agonist: LPS (TLR4) 0.1 ug/mL", "value": 0.0143}]}
{"smiles": "COc1cc2c(cc1OC(C)C)C(c1ccc(Cl)cc1)N(c1ccc(N(C)CC3CCC(N4CCN(C)C(=O)C4)CC3)cc1)C(=O)C2", "note": "(stereo not drawn) (library stock concentration (final ~1000-fold dilution): 10 mM)", "values": [{"measurement": "IRF Lucia reporter activity", "setting": "RAW-Dual [1]; [4]", "value": 0.135}, {"measurement": "IRF Lucia reporter activity", "setting": "RAW-Dual [1]; agonist: LPS (TLR4) 0.1 ug/mL", "value": 1.35}]}
